Compound activity (PubChem BioAssay)
Hits are enriched below; roughly 9.3% of the tested compounds scored in any of these assays.
Rab9 prom act – activators of Rab9 promoter; Huh7 Rab9 promoter-luciferase reporter, luminescence, 24 h; Potency, µM (doses to about 9.22 µM), inactives show at the highest dose activation, negative = inhibition, hits mostly activators; 2.8% of 320,000 active; note: % of control where 0% means no effect; nearly all actives have a fitted effect of over 60% in size
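Huh7 cells stably carrying a Rab9 promoter-luciferase reporter, 1500 cells per well in OP-MEM I with 10% FBS, treated with compound 24 hours at 37C. Luciferase activity read by luminescence after 10 minutes with Amplite reagent.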
ELG1 genotoxic – induces genotoxicity in HEK293T cells with luciferase-tagged ELG1 | HEK293T ELG1-luciferase reporter, luminescence, 16 h | Potency, µM (top dose mostly 46 µM), for inactives: at the highest dose activity change, positive = activation, actives largely listed as activators | 1.3% of 330,000 active | AID 504466; note: % of control where 0% means no effect; nearly all actives have a fitted effect of over 60% in size
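Cells (2,000/well) expressing the ELG1-luciferase fusion are dosed by pin tool and kept 16 hr at 37 °C, 5% CO2. Signal comes from ONE-Glo luciferase reagent after 30 min at room temperature.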
SMN2 splice enh – SMN2 splice variant enhancement; HEK293 SMN2-luciferase splicing reporter, luminescence, 30-36 h; Potency, µM (series often up to 46.1 µM), for the others: at the top dose activity change, positive = activation, most hits filed as activators; 2.8% of 210,000 active; AID 1458; note: % of control where 0% means no effect; nearly all actives have a fitted effect of over 55% in size
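HEK293 cells carry an SMN2 minigene-luciferase reporter in which exon 7 inclusion puts luciferase in frame. Cells were seeded at 2000 cells/well, attached for 10-12 hours, then exposed to compounds for 30-36 hours at 37C before ONE-Glo luminescence.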
ELG1 repair inh – ELG1-dependent DNA repair inhibition; Potency, µM (doses to about 46.1 µM), inactives show at the highest dose activity change, negative = inhibition, most hits filed as inhibitors; HEK293T ELG1-luciferase reporter, luminescence, 16 h; DNA damage induced by 5-fluorouridine; 2.3% of 330,000 active; AID 504467; note: % is set by controls: 0 for no effect and ±100 for the full control effect; nearly all actives have a fitted effect of over 55% in size
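Step one: seed 2,000 cells per well. Step two: pin-transfer compound or DMSO alongside 5-fluorouridine. Step three: incubate 16 hr, 37 °C, 5% CO2. Step four: add ONE-Glo, wait 30 min, read luminescence.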
NPC1 promoter act – activates the NPC1 promoter; Huh7 NPC1 promoter luciferase reporter, 24 h; Potency, µM (doses to about 9.22 µM), for the others: top-dose activation, most hits filed as activators; 2.4% of 320,000 active; AID 485313; note: % of control where 0% means no effect; nearly all actives have a fitted effect of over 60% in size
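Readout is luciferase luminescence, reflecting NPC1 promoter activation in stably transfected Huh7 cells after 24 h compound exposure at 37 °C in reduced-serum medium with 10% FBS.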
FLuc counter – inhibits or activates purified firefly luciferase, miR-21 counter-screen; AID 588342; 6.9% of 360,000 active; purified FLuc, Km substrates, luminescence inhibition; Potency, µM (highest dose often 57.5 µM), for the others: at the top dose activity change, negative = inhibition, most hits filed as inhibitors; P08659;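 note: plate controls were vehicle for no effect and reference inhibitor for full effect; nearly all actives have a fitted effect of over 55% in size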
Target sequence (P08659 whole entry, looked up): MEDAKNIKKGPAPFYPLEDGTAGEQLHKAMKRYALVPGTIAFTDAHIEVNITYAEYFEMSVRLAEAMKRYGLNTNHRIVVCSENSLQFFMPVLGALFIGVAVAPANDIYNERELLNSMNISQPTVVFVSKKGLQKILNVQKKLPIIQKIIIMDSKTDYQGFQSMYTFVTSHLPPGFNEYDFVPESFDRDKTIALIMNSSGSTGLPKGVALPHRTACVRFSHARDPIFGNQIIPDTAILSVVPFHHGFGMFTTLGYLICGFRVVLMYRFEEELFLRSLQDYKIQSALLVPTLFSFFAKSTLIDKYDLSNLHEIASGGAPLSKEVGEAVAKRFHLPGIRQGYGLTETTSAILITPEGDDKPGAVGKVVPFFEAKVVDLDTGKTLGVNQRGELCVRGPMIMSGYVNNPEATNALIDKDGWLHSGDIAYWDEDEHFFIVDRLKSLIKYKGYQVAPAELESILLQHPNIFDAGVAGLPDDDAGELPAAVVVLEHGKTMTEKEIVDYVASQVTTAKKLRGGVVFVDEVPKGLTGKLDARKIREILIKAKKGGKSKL
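Purified P. pyralis luciferase, 10 nM final, with Km-level 10 uM D-luciferin and 10 uM ATP in 50 mM Tris acetate pH 7.5, 10 mM Mg acetate, 0.01% Tween-20, 0.05% BSA; 6-point qHTS titration about 60 µM downward; luminescence read.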
Starred values were filed as active, the others as inactive. Calls come from the whole dose curve; as a rule, active = well fitted curve in the direction sought with a large enough effect; inconclusive = small, poorly fitted or top-dose-only effect, or another doubt; inactive = no such curve, though single readings can be large; an effect the other way counts as inactive or inconclusive. Potency is the fitted concentration of half-maximal effect.

How did Cc1cccc(/C=C(\c2nc3ccccc3[nH]2)S(=O)(=O)c2ccccc2)c1 do in these assays?
Rab9 prom act: -16%; ELG1 genotoxic: -10%; SMN2 splice enh: -106%; ELG1 repair inh: 12µM*; NPC1 promoter act: -13%; FLuc counter: 3%

Results for COc1ccccc1NC(=O)c1ccc(NC(=O)Cc2n[nH]c(=O)c3ccccc23)cc1 ?
Rab9 prom act: -2%; ELG1 genotoxic: inconclusive; ELG1 repair inh: 3%; NPC1 promoter act: -7%; FLuc counter: 1%

How did CCOc1ccc(C(=S)N2CCCC2)cc1OC do in these assays?
Rab9 prom act: -5%; ELG1 genotoxic: -1%; SMN2 splice enh: -15%; ELG1 repair inh: 10%; NPC1 promoter act: -3%; FLuc counter: 4%

Results for Cc1ccc(CNC(=O)c2cc(C)nn2-c2ccccc2)cc1 ?
Rab9 prom act: -1%; ELG1 genotoxic: -4%; ELG1 repair inh: 12%; NPC1 promoter act: -2%; FLuc counter: -3%

What do the screens show for `Fc1ccc(-c2ncc3ccccn23)cc1`?
Rab9 prom act: 0%; ELG1 genotoxic: 7%; ELG1 repair inh: inconclusive; NPC1 promoter act: 0%; FLuc counter: -15%

What do the screens show for `Cc1ccc(-c2cc(C(=O)NCc3ccc4c(c3)OCO4)[nH]n2)c(O)c1C`?
Rab9 prom act: -1%; ELG1 genotoxic: -1%; SMN2 splice enh: -12%; ELG1 repair inh: -20%; NPC1 promoter act: -1%; FLuc counter: 19µM*

Results for CCOC(=O)C(C)On1c(-c2ccc(Cl)cc2)nc2ccc([N+](=O)[O-])cc21 (configuration not stated) ?
Rab9 prom act: 18%; ELG1 genotoxic: 12%; SMN2 splice enh: -4%; ELG1 repair inh: inconclusive; NPC1 promoter act: 29%; FLuc counter: 15µM*

Results for COc1ccccc1N(C)S(=O)(=O)c1ccc(C(=O)Nc2nnc(C)s2)cc1 ?
Rab9 prom act: 4%; ELG1 genotoxic: -15%; ELG1 repair inh: 1%; NPC1 promoter act: 1%; FLuc counter: -6%

How did CC(=C\c1ccccc1)/C=C1/SC(=S)N(C(C(=O)O)C(C)C)C1=O (configuration not stated) do in these assays?
Rab9 prom act: 1%; ELG1 genotoxic: 0%; SMN2 splice enh: -2%; ELG1 repair inh: 4%; NPC1 promoter act: 1%; FLuc counter: 27µM*

Results for CS(=O)(=O)N1CCC[C@@]2(CCN(Cc3ccc(C#N)cc3)C2)C1 ?
SMN2 splice enh: -12%

Results for CCCc1cc(NCC2CCCO2)n2c(nc3ccccc32)c1C#N (configuration not stated) ?
Rab9 prom act: -6%; ELG1 genotoxic: -15%; SMN2 splice enh: -5%; ELG1 repair inh: 23µM*; NPC1 promoter act: -6%; FLuc counter: 17µM*

Results for CS(=O)(=O)N1CCN(C(=S)NCc2ccc(Cl)cc2)CC1 ?
Rab9 prom act: 3%; ELG1 genotoxic: -1%; ELG1 repair inh: 9%; NPC1 promoter act: -4%; FLuc counter: 0%

How did Cc1cc(NC(=O)CN(C)S(=O)(=O)c2ccc3c(c2)CCC(=O)N3)ccc1Br do in these assays?
SMN2 splice enh: -43%; FLuc counter: inconclusive

How did Cc1ccc(-c2nc(C#N)c(NCc3ccco3)o2)cc1 do in these assays?
Rab9 prom act: inconclusive; ELG1 genotoxic: 5.8µM*; SMN2 splice enh: inconclusive; ELG1 repair inh: inconclusive; NPC1 promoter act: inconclusive; FLuc counter: 4.8µM*

Results for COc1cccc(C(=O)O/N=C(\N)c2ccccn2)c1OC ?
Rab9 prom act: 0.71µM*; ELG1 genotoxic: 1.8µM*; ELG1 repair inh: inconclusive; NPC1 promoter act: inconclusive; FLuc counter: 0.95µM*

How did O=C(CCN1CCc2ccccc2C1)c1ccc2c(c1)OCCO2 do in these assays?
Rab9 prom act: 2%; ELG1 genotoxic: -1%; SMN2 splice enh: -5%; ELG1 repair inh: 2%; NPC1 promoter act: 12%; FLuc counter: inconclusive

How did Cc1nnc(SCc2cnc(-c3ccc(C(C)C)cc3)s2)n1C do in these assays?
Rab9 prom act: 2µM*; ELG1 genotoxic: inconclusive; SMN2 splice enh: inconclusive; ELG1 repair inh: inconclusive; NPC1 promoter act: 1.6µM*; FLuc counter: 0.3µM*

Results for NC(=O)c1ccccc1NC(=O)/C=C/c1ccc(Cl)cc1 ?
Rab9 prom act: 2.5µM*; ELG1 genotoxic: 3.7µM*; SMN2 splice enh: 13µM*; ELG1 repair inh: inconclusive; NPC1 promoter act: 1.8µM*; FLuc counter: 1.7µM*

What do the screens show for `CN(c1ccc(C(=O)NCCc2ccccc2)cc1)S(C)(=O)=O`?
Rab9 prom act: 0.63µM*; ELG1 genotoxic: 1.6µM*; SMN2 splice enh: 14µM*; ELG1 repair inh: inconclusive; NPC1 promoter act: 1.4µM*; FLuc counter: 5.4µM*

Results for O=C(CSCc1ccc(F)cc1)N1CCc2c([nH]c3ccccc23)C1c1ccc(F)cc1 (configuration not stated) ?
FLuc counter: 4%

Results for C/C(=N\Nc1nncc2ccccc12)c1cccc(OC(F)F)c1 ?
Rab9 prom act: 1.1µM*; ELG1 genotoxic: 2.9µM*; ELG1 repair inh: inconclusive; NPC1 promoter act: 1µM*; FLuc counter: 1.1µM*

Results for Clc1ccc(-n2ncc3c(NCC4CCCO4)ncnc32)cc1 (configuration not stated) ?
Rab9 prom act: 0.45µM*; ELG1 genotoxic: inconclusive; SMN2 splice enh: 5µM*; ELG1 repair inh: inconclusive; NPC1 promoter act: 0.63µM*; FLuc counter: 1.7µM*

How did O=C(Nc1nnc(-c2ccc3c(c2)OCCO3)o1)C1CCCCC1 do in these assays?
Rab9 prom act: 2.5µM*; ELG1 genotoxic: inconclusive; SMN2 splice enh: inconclusive; ELG1 repair inh: inconclusive; NPC1 promoter act: 3.5µM*; FLuc counter: inconclusive

What do the screens show for `COc1ccccc1CC(=O)N1CCOCC1`?
Rab9 prom act: 13%; ELG1 genotoxic: 0%; ELG1 repair inh: -30%; NPC1 promoter act: 2%; FLuc counter: -1%

Results for CCc1c(C)nc2nncn2c1Nc1ccc(C(C)C)cc1 ?
SMN2 splice enh: -24%; FLuc counter: -10%

Results for C(#Cc1ccc2c(c1)COc1c3ccccc3nn1-2)c1ccccc1 ?
Rab9 prom act: inconclusive; ELG1 genotoxic: inconclusive; ELG1 repair inh: inconclusive; NPC1 promoter act: inconclusive; FLuc counter: 12µM*

Results for Cc1ccc(NCC(=O)N/N=C/c2cc3ccccc3nc2Cl)cc1 ?
Rab9 prom act: -4%; ELG1 genotoxic: 5%; SMN2 splice enh: -6%; ELG1 repair inh: 4%; NPC1 promoter act: -2%; FLuc counter: 15µM*

Results for S=C(Nc1ccccc1)c1nc2ccccc2s1 ?
Rab9 prom act: 2.5µM*; ELG1 genotoxic: inconclusive; SMN2 splice enh: 11µM*; ELG1 repair inh: inconclusive; NPC1 promoter act: inconclusive; FLuc counter: inconclusive
